Source: PubChem
In the library only some 21% were active in any assay of this set; here they are far more common.
AMA1 RON2 block – inhibitors of Plasmodium falciparum AMA1-RON2 interaction | AlphaScreen AMA1-biotinylated RON2 peptide binding | Potency, µM (titrated, usually from 58.2 µM), without a hit: at the top dose activity change, negative = inhibition, usual class: inhibitors | actives 0.2% (n = 360,000) | AID 720542;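 further: potency means the concentration at half of the fitted maximal effect; 0% = vehicle wells and -100% = peptide control; nearly all actives have a fitted effect of over 45% in size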
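AMA1 (3D7) with his tag at 25 nM final met compounds first, then biotinylated RON2 peptide at 25 nM; detection used donor plus acceptor beads, 10 µg/mL apiece, read by AlphaScreen after 30 min at room temperature.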
HCV inh – blocks hepatitis C virus. Huh7.5.1 HCVcc-Cre infection, luciferase reporter, 44 h. AID 651820. Potency, µM (top dose mostly 41.8 µM), without a hit: at the top dose activity change, negative = inhibition, hits mostly inhibitors. actives 3.4% (n = 340,000); further: potency means the concentration at half of the fitted maximal effect; on the % scale 0 is the no-effect control and ±100 the full control effect
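Luciferase read-out (15 sec integration) after a 15 min room-temperature substrate step quantifies HCVcc-Cre infection. Cells, 1,000 per well, had compound added 4 h post-plating, then virus at ~0.5 moi, and were cultured 44 h.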
Cycloheximide cs – counter-screen hit for Shiga toxin inhibitors, cycloheximide; cell reporter, cycloheximide protein synthesis inhibition counterscreen; max response, %; actives 12% (n = 300,000); AID 2314; in the data active means max response mostly above about 13%, no sharp cut-off; inactive means mostly below about 14%; further: read at 38.3 µM for the half of the compounds with a filed dose; 0% is about no effect
Pf growth 48h – P. falciparum growth inhibition at 48 hours (one generation). P. falciparum luciferase growth in erythrocytes, 48 h. Potency, µM (series often up to 28.7 µM), without a hit: at the top dose activity change, negative = inhibition, hits mostly inhibitors. actives 5.9% (n = 310,000); further: potency means the concentration at half of the fitted maximal effect; on the % scale 0 is the no-effect control and ±100 the full control effect
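In quantitative HTS format, infected erythrocytes bearing luciferase-reporter parasites were treated for a single generation at 37 C. Luminescence after adding detection reagent served as the growth measure.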
Pf growth 96h – P. falciparum growth inhibition at 96 hour, primary screen for plastid delayed-death inhibitors | P. falciparum luciferase reporter growth, 96 h | Potency, µM (top dose mostly 28.7 µM), for inactives: at the top dose activity change, negative = inhibition, hits mostly inhibitors | actives 6.9% (n = 320,000) | AID 504834; further: potency means the concentration at half of the fitted maximal effect; on the % scale 0 is the no-effect control and ±100 the full control effect
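Cell-based qHTS: luciferase-tagged P. falciparum in erythrocytes (2% hematocrit, 0.05% parasitemia final) incubated with compounds for 96 hours, 37 C, 5% CO2; luciferase detection reagent then added and luminescence measured.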
Shiga inhibitor – blocks Shiga toxin action in Vero cells; inhibition, % at 38.7 µM; AID 2315; Vero cells, Shiga toxin protein synthesis inhibition reporter; actives 9.2% (n = 290,000); in the data active means inhibition mostly above about 28%, no sharp cut-off; inactive means mostly below about 43%; further: 0% is about no effect
Starred values were filed as active, the others as inactive; i = inactive; ? = inconclusive; nt = not tested or not shown; [ ] = dose if it differs, or a comment. Unless noted, the call rests on the fitted dose curve; in most records, active means well fitted curve in the direction sought with a large enough effect; inconclusive means small, poorly fitted or top-dose-only effect, or another doubt; inactive means no such curve, though single readings can be large; an effect the other way counts as inactive or inconclusive.

SMILES	AMA1 RON2 block	HCV inh	Cycloheximide cs	Pf growth 48h	Pf growth 96h	Shiga inhibitor
Fc1ccc(SCCc2ccccn2)cc1	-1%	13%	52*	27%	0%	72*
Cc1cccc2cc(CN(Cc3nnnn3Cc3ccco3)C3CCCC3)c3nnnn3c12	-1%	?	10	?	-13%	29*
Cc1ccc2c(c1)Sc1c(ccc3ccccc13)N2	?	14%	54*	62%	?	85*
C/C(=N\Nc1ccc([N+](=O)[O-])cc1)c1ccc(-n2nncc2C)cc1	1%[11.6 µM]	?	-2	4%	4%	-14
Oc1ccccc1C=NCCCCCCN=Cc1ccccc1O	90%	-5%	9	0%	0%	25
CC(=O)Nc1cccc(-c2cc(C)c3cc4c(cc3n2)OCO4)c1	-3%	?	37*	24%	79%	109*
CC(C)C[C@H](NC(=O)OC(C)(C)C)c1nnc(SCc2cccc(F)c2)o1	54%	-14%	9	?	10µM*	27*
O=C(c1cc(S(=O)(=O)N2CCOCC2)c(Cl)cc1Cl)N1CCCC1	-2%	7%	nt	15%	?	nt
O=P(O)(CCc1ccccn1)CN1CCCCC1	-1%	11%	-2	nt	-5%	0
Oc1ccc(Br)cc1-c1cc(-c2ccco2)[nH]n1	31%	?	8	12µM*	nt	42
c1ccc(COc2ccc(CNn3cnnc3)cc2)cc1	-1%	7%	26*	51%	13%	65*
O=C(O)c1ccccc1NC(=O)C1CCN(S(=O)(=O)c2cccc3nsnc23)CC1	-4%	5%	-6	0%	24%	-3
CC(/C=C/c1ccccc1)=N\NC(=S)NC(C)C	44%	?	82*	-23%	4.7µM*	99*
CC(C)(C)OC(=O)C[C@@H]1C/C=C\C[C@@H](CC(=O)N[C@H](CO)Cc2ccccc2)C(=O)NC[C@H](c2ccccc2)OC1=O	8%	3%	nt	nt	nt	nt
COc1ccccc1CCC(=O)Nc1cc(S(=O)(=O)N2CCCCC2)ccc1N1CCN(C)CC1	-3%	14%	nt	12µM*	?	nt
Cc1ccncc1CNC(=O)c1ccccc1	-7%	2%	nt	nt	nt	nt
Cc1ccc(C)c(OCCn2cc(C(=O)O)c3ccccc32)c1	-18%	-13%	0	23%	43%	21
CCOc1ccccc1CNC(=O)CCc1cn(CC)c2ccccc12	-9%	?	-4	15µM*	3%	-14
O=C(CSCc1c(F)cccc1Cl)NNC(=S)NC1CCCCC1	5%	26%	-4	-14%	?	20
O=C1Nc2ccccc2N=C(c2ccccc2)C1Br (stereo not drawn)	-16%	4%	14	18%	-21%	46*
Cc1ccc(-n2nc3c(=O)n(CCCC(=O)NCc4ccccc4C)nc(C)c3c2C)cc1	8%	?	-1	?	?	-5
Cc1ccc(NC(=O)C2CCN(S(=O)(=O)c3ccc4c(c3)NC(=O)C(C)S4)CC2)cc1Cl (stereo not drawn)	-3%	?	-2	13µM*	?	2
CN(C)CCN(Cc1ccccc1)C(c1cc2ccccc2o1)c1nnnn1C(C)(C)C (stereo not drawn)	-1%	nt	nt	nt	nt	nt
COc1ccc(/C=C2\Sc3ccc(C(=O)NCCN4CCCCCC4)cc3N(C)C2=O)cc1	-15%	?	1	3.3µM*	-4%	-7
O=C(NCC1CC1)c1ccc(Oc2cc(Cl)cc(Cl)c2)o1	-25%	?	1	12µM*	9.3µM*	3
SMILES	AMA1 RON2 block	HCV inh	Cycloheximide cs	Pf growth 48h	Pf growth 96h	Shiga inhibitor
CC1(C)CC(=O)C2=C(C1)OC(N)=C(C#N)C21C(=O)N(CN2CCOCC2)c2ccccc21 (stereo not drawn)	14%	18%	1	-4%	-24%	-4
COc1ccc(S(=O)(=O)NCc2cc(=O)n(C)c(=O)n2C)cc1F	-5%	10%	-7	23%	-1%	0
Cc1cccc(C)c1NC(=O)CSc1nc(C2CC2)nc2ccccc12	-5%	-7%	-3	-1%	-7%	-9
CCn1nc(C(=O)OCC(=O)c2c[nH]c3ccccc23)c2ccccc2c1=O	4%	-8%	-1	4.7µM*	7.4µM*	-10
CN(C)CCCN1c2ccccc2C(C)(C)c2ccccc21	nt	nt	nt	?	17µM*	nt
CCC(=O)N1CCN(c2cc3c(cc2F)c(=O)c(C(=O)O)cn3CC)CC1	-18%	7%	nt	nt	nt	nt
Cc1ccc2nc(-c3ccc(NS(=O)(=O)c4ccc(F)c(F)c4)cc3)sc2c1	8%	4%	64*	311%	i	96*
CCCSc1ccc([C@@H]2[C@H]3C(=O)N(CC)C(=O)[C@H]3[C@]3(C(=O)OC)CCCCN23)cc1	-14%	2%	nt	13µM*	7.4µM*	nt
O=C(CSc1nnc(-c2cccnc2)n1Cc1ccccc1)NCc1ccco1	-2%	7%	-10	-10%	87%	-18
O=[N+]([O-])C(=C1Nc2ccccc2N1)C(Cl)=C(Cl)Cl	-1%	-9%	16*	14%	30%	24
Cc1ccc(F)c(Oc2cc(NN3CCCCC3)c([N+](=O)[O-])cc2[N+](=O)[O-])c1	?	-6%	-3	?	12µM*	-3
O=C(c1cc(COc2ccc3ncccc3c2)on1)N1CCCC(O)C1 (stereo not drawn)	6%	?	3	49%	?	10
COC(=O)c1ccc(Oc2nc(NC(C)(C)C)nc(N3CCOCC3)n2)cc1	nt	nt	8	23%	65%	-12
CC(=O)c1c(C)[nH]c(C(=O)CSc2nc3ccc(C)cc3[nH]2)c1C	-6%	?	8	?	?	16
C(=N\Nc1ncnc2nc[nH]c12)/c1cccs1	102%	27%	41*	101%	270%	111*
Cc1cccc(S(=O)(=O)NCCc2ccccc2)c1	-1%	6%	-3	-11%[5.75 µM]	21%[5.75 µM]	-8
CC(C)(C)c1ccc(NC(=O)c2c(F)cccc2Cl)cc1	2%	?	31*	?	9.3µM*	55*
O=C(Cc1ccccc1)Nc1ccc(NC(=O)c2ccco2)nc1	32%	7%	44*	164%	2%	105*
COc1ccccc1-c1cc(C(=O)NC2CCN(C)CC2)c2ccc(Cl)c(C)c2n1	-11%	-5%	-3	9.3µM*	?	13
Cc1ccn2c(=O)nc(SCC(=O)Nc3ccc4c(c3)OCCO4)nc2c1	-7%	19%	nt	11%	27%	nt
CCN(C(=O)Cn1c(=O)oc2cc(S(=O)(=O)N3CCOCC3)ccc21)c1ccccc1	-5%	16%	-2	?	4.1µM*	3
COCCN(C(=O)Cc1cccs1)C(C(=O)NC1CCCC1)c1ccc(OC)c(OC)c1 (stereo not drawn)	-7%	14%	3	-28%	19%	1
COCc1cc(C)nc(OCC(=O)N/N=C/c2ccc(-c3cc([N+](=O)[O-])ccc3Cl)o2)c1C#N	3%	-5%	-10	16%	?	-18
